# Structures can show the parent of a compound that is named as a salt.
# Columns and labels:
# Conditions in all cases: compound concentration in added solution (µM; 5 µl added to 20 µl cells): 10; 18 h
# A431 [1] = experiment: LBPA endosome anti-LBPA integrated intensity (sum per cell), Z-score; higher = more LBPA staining
# Outline: (§1)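 Reported values are Z-scores from AcuityXpress normalisation of per-cell integrated LBPA or filipin staining. HeLa MZ or A431 cells (3,500/well in 20 µl) were seeded onto 5 µl of 10 µM compound solution in duplicate 384-well plates, incubated 18 h, fixed in 4% PFA, stained and imaged at 20×. MetaXpress segmentation measured the intensity over the whole cell or within LBPA endosomes.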
# HeLa MZ [2] = experiment: as above
# Outline: as §1
# A431 [3] = experiment: whole-cell filipin (free cholesterol) integrated intensity, Z-score; higher = more cholesterol staining
# Outline: as §1
# HeLa MZ [4] = experiment: as above
# Outline: as §1
# A431 [5] = experiment: filipin (cholesterol) integrated intensity within LBPA endosomes, Z-score; higher = more cholesterol in LBPA endosomes
# Outline: as §1
# HeLa MZ [6] = experiment: as above
# Outline: as §1
SMILES,LBPA endosome anti-LBPA integrated intensity (z-score) (A431 [1]),LBPA endosome anti-LBPA integrated intensity (z-score) (HeLa MZ [2]),whole-cell filipin (z-score) (A431 [3]),whole-cell filipin (z-score) (HeLa MZ [4]),filipin (z-score) (A431 [5]),filipin (z-score) (HeLa MZ [6])
CC(=O)OCC(=O)[C@@]12OC3(CCCC3)O[C@@H]1C[C@H]1[C@@H]3CCC4=CC(=O)C=C[C@]4(C)[C@@]3(F)[C@@H](O)C[C@@]12C [Amcinonide],-0.0445,0.215,0.476,0.977,-0.0127,0.16
C[C@@H](O)[C@H]1C(=O)N2C(C(=O)O)=C(SCCNC=N)C[C@H]12 [Imipenem],-0.41,0.231,-0.414,0.00347,-0.461,-0.385
CN(C)CC/C=C1\c2ccccc2CSc2ccccc21 [Dosulepin hydrochloride],1.61,0.828,1.17,0.164,1.82,0.976
Nc1ccc(/N=N/c2ccccc2)c(N)n1 [Phenazopyridine hydrochloride],-0.183,0.466,-0.169,-0.724,-0.32,-0.502
COc1ccc2[nH]c([S+]([O-])Cc3ncc(C)c(OC)c3C)nc2c1 (stereo unspecified) [Omeprazole],-0.534,-0.664,-0.421,-0.0929,-0.508,-0.373
CN(C)[C@@H]1C(O)=C(C(N)=O)C(=O)[C@@]2(O)C(O)=C3C(=O)c4c(O)cccc4[C@@](C)(O)[C@H]3C[C@@H]12 [Tetracycline hydrochloride],-0.508,0.0873,-0.872,-0.867,-0.521,-0.698
OCc1cc(C(O)CNCCCCCCOCCCCc2ccccc2)ccc1O (stereo unspecified) [Salmeterol],2.65,2.85,3.59,2.48,1.61,2.18
CCOC(=O)c1ccc(OC(=O)CCCCCNC(=N)N)cc1 [Gabexate mesilate],-0.44,0.019,0.196,0.0139,-0.481,-0.456
CCCCc1oc2ccccc2c1C(=O)c1cc(I)c(OCCN(CC)CC)c(I)c1 [Amiodarone hydrochloride],1.78,0.0569,0.251,0.182,2.45,1.95
Cc1cc2cc3c(C)cc(=O)oc3c(C)c2o1 [Trioxsalen],-0.317,0.147,-0.465,-0.318,-0.425,-0.476
CC[C@H](C)C(=O)O[C@H]1C[C@@H](C)C=C2C=C[C@H](C)[C@H](CC[C@@H]3C[C@@H](O)CC(=O)O3)[C@H]21 [Lovastatin],-0.976,-1.31,-0.714,-0.104,-0.696,0.121
O=C(NCC1CCCCN1)c1cc(OCC(F)(F)F)ccc1OCC(F)(F)F (stereo unspecified) [Flecainide acetate],0.848,1.72,1.08,0.76,0.948,0.836
CC1CNc2c(cccc2S(=O)(=O)N[C@@H](CCCNC(=N)N)C(=O)N2CC[C@@H](C)C[C@@H]2C(=O)O)C1 (stereo partly specified) [Argatroban],-0.429,-0.462,-0.724,0.346,-0.455,-0.335
CC(CN(C)C)C(C)(O)Cc1ccc(Cl)cc1 (stereo unspecified) [Clobutinol hydrochloride],-0.559,0.835,-0.328,-0.426,-0.624,-0.205
CC(=O)Nc1ccc(OCC(O)CNC(C)C)cc1 (stereo unspecified) [Practolol],-0.578,-0.861,-0.908,-0.531,-0.573,-0.506
CC(C)(S)[C@@H](N)C(=O)O [Penicillamine],-0.535,-0.589,-0.551,-0.607,-0.469,-0.553
CCn1cc(C(=O)O)c(=O)c2cnc(N3CCNCC3)nc21 [Pipemidic acid],-0.522,0.188,-0.242,0.338,-0.361,-0.281
CC(C)(C)NCC(O)COc1cccc2c1CC(O)C(O)C2 (stereo unspecified) [Nadolol],-0.438,0.289,-0.0909,0.44,-0.44,-0.157
N[C@@H]1CONC1=O [D-cycloserine],-0.278,-0.4,-0.132,-0.322,-0.405,-0.523
CC1COc2c(N3CCN(C)CC3)c(F)cc3c(=O)c(C(=O)O)cn1c23 (stereo unspecified) [Ofloxacin],-0.519,-0.166,-0.939,0.125,-0.532,-0.106
C=CC1=C(C(=O)O)N2C(=O)[C@@H](NC(=O)/C(=N\O)c3csc(N)n3)[C@H]2SC1 [Cefdinir],-0.422,-0.414,-0.315,-0.322,-0.385,-0.46

# Source: the supplement of paper PMC6607015
